Experimental data published in the supplement of paper PMC12636033.
± gives the standard deviation of the averaged measurements. In all, about 33,000 sequences were measured (“E-score (rank enrichment, -0.5 to 0.5)”: median about -0.0028, highest 2% from about 0.23 on). Shown is part of a subset that was picked to be rich in the highest values.

system: 2Sb-muMax20 (muMax20 with two 1,3-bis(methyl)benzene Cys staples, A13C/A17C and Q88C/A92C, C-terminal Lys); assay: PBM 8-mer E-score (E-score (rank enrichment, -0.5 to 0.5)); higher = stronger preferential binding
Protocol: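 Protein binding microarray (universal PBM chip covering all 10-mers in fixed probe flanks) with chemically synthesized human Max(13-93) bHLH-LZ analogs (not full-length Max) bearing noncanonical residues (hArg, Tha, Aib, Nle at 65) and aromatic Cys staples. Read-out per 8-mer (and its reverse complement): E-score (rank-based enrichment, -0.5 to 0.5) and Z-score of median probe intensity.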

Sequence	PBM 8-mer E-score
AATAACTA	0.151 ± 0.013
ACATGTTG	0.289 ± 0.023
ATTATACG	0.0799 ± 0.014
AATGCGTA	0.192 ± 0.017
ATCCCCAG	0.0369 ± 0.07
ACATCATC	0.0415 ± 0.031
CTTAATGA	0.0296 ± 0.046
CCATAGTA	0.161 ± 0.049
CGCCGGAG	-0.226 ± 0.023
ATCGGGTG	-0.0686 ± 0.0025
CGCTTGTA	0.123 ± 0.13
ACCGCGGT	-0.115 ± 0.037
AAAGGTTA	0.0976 ± 0.032
AAGGGGCG	0.0188 ± 0.025
ATTGAAGC	0.00997 ± 0.0075
CGAATGCA	0.248 ± 0.035
TGTTATAA	0.261 ± 0.021
CCGTTTAA	-0.0517 ± 0.035
CGCTACTC	-0.172 ± 0.031
ATATAAGA	0.249 ± 0.011
ATCAAGAA	0.121 ± 0.044
AACATAAG	0.118 ± 0.021
AATTAAAC	0.19 ± 0.065
GCACAACC	-0.2359 ± 0.0019
CAATATTA	0.106 ± 0.017

Sequence	PBM 8-mer E-score
AATTCCCC	0.162 ± 0.019
CCCCGTAA	0.276 ± 0.014
AGGAGGTC	-0.222 ± 0.015
CGTAATTA	0.202 ± 0.046
ACACAAGA	0.0809 ± 0.01
ACCAGGGT	-0.196 ± 0.08
ACGTGAAC	0.0297 ± 0.012
CTATCCCC	0.121 ± 0.0091
ATATAGCC	0.234 ± 0.01
ATGAGGGC	0.0989 ± 0.0016
GGATTGTA	0.156 ± 0.046
GAAGGGGA	-0.0692 ± 0.0026
AAACGACC	0.115 ± 0.032
CATCTACA	0.137 ± 0.025
GAACCACC	-0.0303 ± 0.047
AAAACAGC	0.13 ± 0.037
CGCCCCGC	0.072 ± 0.059
AAACGTTT	0.171 ± 0.011
TACTATAA	0.239 ± 0.017
GAGCAGCA	-0.143 ± 0.042
AGCGTATG	0.0491 ± 0.018
ATTGGTTC	0.0837 ± 0.026
CTAATGTC	-0.0718 ± 0.018
CGCCTCCG	-0.115 ± 0.014
CATAATAA	0.123 ± 0.049

Sequence	PBM 8-mer E-score
AAATACAT	0.241 ± 0.058
GTCAATTA	-0.0609 ± 0.042
CGTTGCTC	-0.0317 ± 0.009
GCACGTAC	0.0889 ± 0.026
GCAATTGC	0.031 ± 0.021
GGCTATTA	0.116 ± 0.04
GAGTATTA	0.12 ± 0.024
CCATACCG	0.0521 ± 0.016
ATATTCAC	0.193 ± 0.047
ACATCCTC	0.028 ± 0.067
CTGTTTCC	-0.0107 ± 0.033
TAGCTTCA	0.122 ± 0.05
AAACCGGG	0.0468 ± 0.0036
ACATGTAT	0.267 ± 0.0098
CAATGCAA	0.0811 ± 0.012
ATATTAAG	0.0865 ± 0.0037
CGAAGTCA	-0.106 ± 0.12
ATGTAGAA	0.245 ± 0.016
CCGATCGC	0.0847 ± 0.035
CTAAGTGA	-0.204 ± 0.046
GCACTAGC	0.109 ± 0.017
GGTTCGCA	-0.146 ± 0.0032
GTATTATA	0.238 ± 0.024
AGGGAAAC	0.00477 ± 0.00053
CTTACTAC	0.202 ± 0.032

Sequence	PBM 8-mer E-score
CCACGTGC	0.376 ± 0.054
AAGTTTAC	-0.0181 ± 0.035
AAATATGA	0.247 ± 0.032
TCGTGAAA	-0.2052 ± 0.00053
AAAATATA	0.178 ± 0.027
AGGGTGGG	0.266 ± 0.032
ATGCTAGC	0.17 ± 0.0032
ACCCCTCA	0.307 ± 0.0085
ATGCTGAA	0.0724 ± 0.024
AGTCGCCC	-0.0113 ± 0.15
GCCCACCA	0.12 ± 0.024
CCGCCCAA	-0.0271 ± 0.08
AATACGGA	0.0895 ± 0.071
CATCCCAG	-0.121 ± 0.0081
GCACGTGC	0.4793 ± 0.0038
TAAAACAA	-0.00029 ± 0.077
ATGGCCGA	-0.0989 ± 0.12
ATGGCGCA	0.239 ± 0.057
AGGGGCCA	0.0356 ± 0.053
ACCCCATG	0.253 ± 0.019
ATCCCCTA	0.2799 ± 0.00079
CACGCGGA	0.28 ± 0.036
AAATTCCA	0.243 ± 0.0059
GAACGTGA	0.00502 ± 0.1
CGGATTTA	-0.0345 ± 0.005

Sequence	PBM 8-mer E-score
CCTATAGC	0.264 ± 0.036
ACAGTACC	-0.0999 ± 0.06
ATGTAACG	0.0488 ± 0.0084
GTCGAGAC	0.0609 ± 0.045
ACCCCAAG	0.271 ± 0.016
GTTGAAAA	0.103 ± 0.084
GAGGGGCA	0.0724 ± 0.043
AGTCTAAT	0.0498 ± 0.0033
GGGCCAGA	-0.122 ± 0.054
ATTATAAC	0.306 ± 0.0034
CCTCCCCC	-0.17 ± 0.14
GCCCTGTA	0.032 ± 0.063
CTGCTCTC	-0.0222 ± 0.021
ACTGGCAG	-0.182 ± 0.042
CGCGCACG	0.0273 ± 0.007
CGTATACC	-0.123 ± 0.0037
ATTATAAT	0.141 ± 0.034
CAGAATTA	-0.00473 ± 0.0023
AAGGCAGA	-0.0447 ± 0.097
TAACGTGA	-0.0146 ± 0.035
AATAGCAG	-0.0835 ± 0.028
AAACCCTA	0.244 ± 0.089
AATAATCA	0.0347 ± 0.023
AGGGCGGG	0.272 ± 0.091
ATGCGAGC	0.00876 ± 0.045

Sequence	PBM 8-mer E-score
GGGTTGTA	0.0272 ± 0.0033
CGCCGCCC	-0.0329 ± 0.11
CGCGACCG	-0.221 ± 0.029
ATCATGAT	0.267 ± 0.045
GCGCATAC	0.0299 ± 0.0056
ACCGGCTA	-0.152 ± 0.016
CACACGTC	-0.172 ± 0.057
AACATGTA	0.258 ± 0.027
TATATAAA	0.177 ± 0.052
AACCCCAG	0.0383 ± 0.14
ACCACCCG	-0.0962 ± 0.022
ATTTTCCC	0.17 ± 0.024
ACGAATGG	0.073 ± 0.041
TGATTGCA	0.2879 ± 0.0004
GTGGGGCA	0.0926 ± 0.0061
GATGAATC	0.06 ± 0.071
GCGCGGGA	-0.038 ± 0.036
CCCGTGTC	-0.222 ± 0.044
ACTCACAA	0.124 ± 0.028
ACAACCCT	-0.0652 ± 0.072
GGATCTTA	-0.014 ± 0.071
ATATATAA	0.221 ± 0.099
TATAAACA	0.156 ± 0.011
ACTGTTTC	0.0301 ± 0.064
CAAATACA	0.23 ± 0.0088

Sequence	PBM 8-mer E-score
ATTAACTC	0.136 ± 0.005
AAGAGGCC	-0.129 ± 0.067
GCATATGC	0.259 ± 0.011
AACCCAAA	0.0368 ± 0.14
ATTAGGTC	0.0763 ± 0.069
ATAAACAT	0.246 ± 0.014
GGCTTCAC	-0.204 ± 0.1
ACTTTATA	0.232 ± 0.077
TCGCCCAA	-0.0719 ± 0.021
ACTTACTC	0.0212 ± 0.036
AGAACACG	0.104 ± 0.028
CGAAACAA	0.0409 ± 0.023
CAGTAGGG	0.111 ± 0.065
CCCCCGGG	-0.43 ± 0.042
GCGACGCC	-0.126 ± 0.025
GCACGTTA	0.1 ± 0.012
GTTGGGTA	0.1494 ± 0.00044
CCGATAGC	-0.195 ± 0.0074
CCAGACGC	-0.135 ± 0.041
ATGTAAGA	0.104 ± 0.011
GGAGTAGA	0.139 ± 0.0065
ACATGAAA	0.0717 ± 0.024
